PfGluPho inh – PfG6PD enzyme inhibitors, primary screen, biochemical, fluorescence intensity, uHTS; glucose-6-phosphate dehydrogenase-6-phosphogluconolactonase (Plasmodium falciparum 3D7); PfGluPho enzyme, NADPH resazurin-diaphorase fluorescence; inhibition, % at 20 µM; hit rate 0.78% among 350,000; AID 504690, 2011;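 active = inhibition reaching at least a set limit at 20 µM in the primary screen, cut at about 59% in these data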
Neddylation inh – inhibitors of cullin neddylation, primary screen, biochemical, TR-FRET, uHTS, NAE and Ubc12. NEDD8-conjugating enzyme Ubc12 (Homo sapiens) + NEDD8-activating enzyme E1 regulatory …. inhibition, % at 25 µM. hit rate 0.58% among 360,000. AID 651699, 2012; in the data active = inhibition above about 36%
Target sequence (P61081 whole entry, looked up): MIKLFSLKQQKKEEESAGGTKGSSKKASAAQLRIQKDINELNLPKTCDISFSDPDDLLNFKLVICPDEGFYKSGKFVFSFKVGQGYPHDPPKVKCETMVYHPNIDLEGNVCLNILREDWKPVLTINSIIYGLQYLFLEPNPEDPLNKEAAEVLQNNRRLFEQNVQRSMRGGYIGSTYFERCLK
Target sequence (Q13564 whole entry, looked up): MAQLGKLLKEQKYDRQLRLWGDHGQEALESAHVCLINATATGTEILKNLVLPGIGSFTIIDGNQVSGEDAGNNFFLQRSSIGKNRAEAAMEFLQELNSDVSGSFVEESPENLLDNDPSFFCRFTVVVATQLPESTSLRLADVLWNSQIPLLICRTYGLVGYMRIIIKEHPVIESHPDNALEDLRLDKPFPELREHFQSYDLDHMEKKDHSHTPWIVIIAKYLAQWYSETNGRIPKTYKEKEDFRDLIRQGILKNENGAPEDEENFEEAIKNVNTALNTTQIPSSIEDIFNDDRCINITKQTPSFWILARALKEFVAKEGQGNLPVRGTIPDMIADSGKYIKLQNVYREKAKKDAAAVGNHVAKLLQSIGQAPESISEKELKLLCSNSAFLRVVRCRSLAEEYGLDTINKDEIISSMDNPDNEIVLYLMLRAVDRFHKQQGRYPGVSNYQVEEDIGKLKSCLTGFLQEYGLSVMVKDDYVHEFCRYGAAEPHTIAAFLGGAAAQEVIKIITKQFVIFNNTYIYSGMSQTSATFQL
GC-A act – GC-A stimulated cGMP production enhancers – HEK293 GC-A cells, cGMP TR-FRET, EC30 ANP, primary screen | Atrial natriuretic peptide receptor 1 (Homo sapiens), P16066 | 0% at EC30 ANP, 100% saturating ANP | activation, % at 10 µM | hit rate 0.14% among 370,000 | AID 1671463, 2021; in the data active = activation above about 40%
APOBEC3A inh – APOBEC3A ssDNA deaminase inhibitors, primary screen, selectivity assay for APOBEC3G inhibitor project, biochemical, FAM/TAMRA oligo cleavage fluorescence; recombinant A3A, FAM/TAMRA ssDNA deamination fluorescence; hit rate 0.41% among 330,000; DNA dC->dU-editing enzyme APOBEC-3A (Homo sapiens), P31941; inhibition, % at 20 µM;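 active = at least 40% inhibition at 20 µM here, with at most 30% in a related deaminase screen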
APOBEC3G inh – APOBEC3G DNA deaminase inhibitors, primary screen, biochemical, fluorescence, single-stranded DNA substrate, uHTS; AID 493012, 2011; inhibition, % at 20 µM; recombinant A3G, ssDNA deamination FAM/TAMRA fluorescence; hit rate 0.28% among 330,000;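 active = inhibition of at least 40% at 20 µM, with no more than 30% in the related APOBEC3A deaminase screen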
GC-B act – human GC-B receptor activators, primary screen, HEK293 GC-B cells, cGMP TR-FRET, EC30 CNP. 0% at EC30 CNP, 100% saturating CNP. activation, % at 10 µM. hit rate 0.11% among 370,000;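 active = activation at 10 µM reaching about 35% in either raw or pattern-adjusted values, limit read from the data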
A3G conf – APOBEC3G deaminase inhibitor retest, confirmation, biochemical, fluorescence, single-stranded DNA substrate, single concentration. shares compounds with APOBEC3G inh. recombinant A3G ssDNA deaminase, UDG/FAM-TAMRA fluorescence. inhibition, % at 20 µM. hit rate 72% among 890;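 active = inhibition reaching a set limit in any replicate at 20 µM, the limit being 80% of the first screen's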
UDG A3G counter – E. coli UDG inhibitors, confirmation, counter-screen for APOBEC3G inhibitor project, biochemical, single concentration, fluorescence, FAM/TAMRA oligo; shares compounds with APOBEC3G inh; UDG counterscreen; inhibition, % at 20 µM; 710 tested, under 10 active; AID 504715, 2011;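 active = compounds giving 40% or more inhibition at 20 µM in any one of the three replicates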;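 note: inhibitors lower the FAM signal released by uracil excision and alkaline cleavage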
Of the large screens only hits and unclear results are named; the others gave an inactive call (follow-up assays come after a bar, where shown). This is a sample that favours compounds with a hit; in the whole collection about 2% have one here.

COc1ccc(C2CC(=O)N3CN(c4ccc(C)c(Cl)c4)CSC3=C2C#N)cc1 (configuration not stated)	PfGluPho inh 70, APOBEC3G inh 52 | A3G conf 52
Cc1ccc(S(=O)(=O)N(CC(=O)N/N=C\c2cccs2)c2cccc3cccnc23)cc1	none
COc1ccc(OC)c(S(=O)(=O)N2CCCCC2C(=O)N2CCN(c3ccccc3F)CC2)c1 (configuration not stated)	none (no result: PfGluPho inh, Neddylation inh, APOBEC3A inh, APOBEC3G inh)
COC(=O)C1=C(COc2ccccc2)NC(=O)NC1c1ccc(Cl)cc1 (configuration not stated)	APOBEC3G inh 48 (no result: Neddylation inh) | A3G conf inactive | UDG A3G counter inactive
COc1ccc(OC)c(C2CC(=O)N3CN(c4ccccc4)CSC3=C2C#N)c1 (configuration not stated)	PfGluPho inh 81, APOBEC3G inh 46 | A3G conf 56 | UDG A3G counter inactive
CC(=O)N1CCN(c2ccc(Nc3ncnc4c3oc3ccccc34)cc2)CC1	none
CCOC(=O)CC[C@@]1(C(=O)OCC)C[C@@H](CC(=O)NCc2ccc(OC)c(OC)c2)C(=O)N2CCCC=C21	none (no result: PfGluPho inh, Neddylation inh, APOBEC3A inh, APOBEC3G inh)
Nn1c(C2COc3ccccc3O2)n[nH]c1=S (configuration not stated)	APOBEC3G inh 60 | A3G conf 83 | UDG A3G counter inactive
CCN1C(=NCCc2ccc(Br)cc2)N[C@@H](c2ccccc2)[C@H](C(=O)OC)[C@H]1C	none
COC(=O)CSc1n[nH]c(=S)s1	APOBEC3G inh 50 | A3G conf 65 | UDG A3G counter inactive
CCOC(=O)[C@]12CCCCC/C=C\1N(Cc1ccc(OC)cc1)C(=O)[C@H]2CC(=O)NCC1CCCCC1	none (no result: PfGluPho inh, Neddylation inh, APOBEC3A inh, APOBEC3G inh)
Cc1ccc(/C=N/n2c(-c3ccncc3)n[nH]c2=S)s1	APOBEC3G inh 49 | A3G conf 82 | UDG A3G counter inactive
Cc1ccc(-c2nc3ncccn3c2NC(=O)Nc2ccc(F)cc2)cc1	none (no result: PfGluPho inh, Neddylation inh, APOBEC3A inh, APOBEC3G inh)
O=C(NCc1ccc(F)cc1)c1ccccc1OCc1ccccc1	none
S=c1[nH]nc(NCCCN2CCOCC2)s1	APOBEC3G inh 44 | A3G conf 47 | UDG A3G counter inactive
Nc1ccc(F)c(CN2CCN(c3ncc(Cc4ccccc4)cn3)CC2)c1	none (no result: PfGluPho inh, Neddylation inh, APOBEC3A inh, APOBEC3G inh)
CCCC(C)c1nnc(NC(=O)C2CC(=O)N(CCc3ccc(F)cc3)C2)s1 (configuration not stated)	APOBEC3G inh 45 | A3G conf 22 | UDG A3G counter inactive
C/C(=N\Nc1ccccc1C)c1cccnc1	APOBEC3G inh 61 | A3G conf inactive | UDG A3G counter inactive
S=c1[nH]nc(-c2ccncc2)n1/N=C/c1ccccc1	APOBEC3G inh 55 | A3G conf 71 | UDG A3G counter inactive
Cc1ccc(N(C(=O)c2csnn2)C(C(=O)NC2CCCCC2)c2ccccn2)cc1 (configuration not stated)	none
COc1cc(S(=O)(=O)Nc2cccc(C)c2)ccc1N=Cc1c(C)[nH]n(-c2ccccc2)c1=O	APOBEC3G inh 55 (no result: PfGluPho inh, Neddylation inh, GC-A act, GC-B act) | A3G conf inactive
COc1ccc(-c2nnc(SCC(=O)Nc3ccc(C)cc3)n2C)cc1	none
CCOC(=O)[C@]12CCCC=C1N(Cc1ccc(OC)cc1)C(=O)[C@@H]2CC(=O)NCc1cccc2ccccc12	none (no result: PfGluPho inh, Neddylation inh, APOBEC3A inh, APOBEC3G inh)
S=C(NCCCN1CCOCC1)NCCCN1CCOCC1	none
Cc1nn(-c2ccccc2)c(C)c1NC(=O)COC(=O)c1ccccc1	none
N#Cc1ncc(-c2ccc3c(c2)OCCOCCOCCOCCOCCO3)nc1C#N	none
CC(C)C[C@H]1COc2cccc(F)c2S(=O)(=O)N1C	none (no result: PfGluPho inh, Neddylation inh, APOBEC3A inh, APOBEC3G inh)
CN(CCc1ccccn1)C(=O)Cn1nc(-c2ccccc2)ccc1=O	none (no result: PfGluPho inh, Neddylation inh, APOBEC3A inh, APOBEC3G inh)
CCOC(=O)C1=C(COc2ccccc2)NC(=O)NC1c1ccc(Cl)cc1 (configuration not stated)	none
Cc1cccc(N2CSC3=C(C#N)C(c4ccc(C)o4)CC(=O)N3C2)c1 (configuration not stated)	none (no result: PfGluPho inh, Neddylation inh, GC-A act, GC-B act)

Assay outcomes (PubChem)
